Our source for the growth values is PubChem BioAssay (NCI).

Holding throughout (assay): NCI-60 one-dose screen, 48 h (100 = growth as untreated, 0 = no growth, -100 = all killed)
What all share (details): 10 µM unless noted

The test system of test [1] is SK-MEL-2 melanoma.
Test [2] has as its system EKVX NSCLC.
For test [3], the system named is SN12C renal.
Test [4] has as its system UO-31 renal.
The test system of test [5] is TK-10 renal.
Test [6] deals with ACHN renal.
In test [7] the test system is CAKI-1 renal.
For test [8], the system named is A498 renal.
For test [9], the system named is CCRF-CEM leukemia.
Test [10] concerns SR leukemia.
For test [11], the system named is RPMI-8226 leukemia.
The subject of test [12] is OVCAR-8 ovarian.
Test [13] has as its system OVCAR-5 ovarian.
The subject of test [14] is OVCAR-4 ovarian.
The test system of test [15] is SK-OV-3 ovarian.
Test [16] relates to IGROV1 ovarian.
The subject of test [17] is HS 578T breast.
The test system of test [18] is NCI/ADR-RES ovarian.
For test [19], the system named is OVCAR-3 ovarian.

Compounds without any hit were thinned out: in the full panel of roughly 83,000, 20% have a hit.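 96-well plates, one dose, 48 hours. Percent growth reported; active if below 10.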 Values without a mark were called inactive. The source made the active and inactive calls.

As to `COc1cccc(-c2nn(-c3ccccc3)cc2-c2ccnc(NCCNC(=O)Nc3cccc(C(F)(F)F)c3)c2)c1`, the growth in test [1] was -25.2% (active); in [2] it was 45.1%; in [3] it was 28.4%; in [4], -21.9% (active); in test [5] it was 57.7%; in test [6], 35.1%. The growth in [7] is 25.7%; in [8], 39.7%; in [9] it was 28.7%; in test [10], -21.2% (active); in test [11], 32.6%; in test [12], 19.8%. For the same compound, the growth is 58.4% in test [13]; 46.5% in [14]; 44.9% in test [15]; 55.4% in test [16]; -21.3% (active) in test [17]; 27.2% in test [18].

For the compound `COc1cccc(-c2nn(-c3ccccc3)cc2-c2ccnc(NCCCNC(=O)Nc3ccc(Cl)c(Cl)c3)c2)c1`, the growth in test [1] was -53.9% (active); in test [2] it was 37.8%; in test [3] it was 37.5%; in test [4] it was -34.4% (active); in test [5], 45.7%; in test [6] it was 32.9%. Moreover, the growth was 24% in test [7]; 4.95% (active) in test [8]; 1.35% (active) in test [9]; -32.8% (active) in [10]; -2.49% (active) in [11]; 1.46% (active) in test [12]. For the same compound, the growth in test [13] was 54.4%; in test [14] it was 30.9%; in test [15] it was 22.2%; in test [16] it was 36.6%; in test [19], 29.5%; in test [17], -26.1% (active). Moreover, the growth in [18] is -20.3% (active).

Turning to `O=C(O)C1CCC(=O)N1C(=O)OCc1ccccc1` (stereo unspecified), the growth in test [1] is 103%; in [2] it was 97.8%; in test [3], 90.1%; in [4], 88.7%; in [5], 88.7%; in test [6], 96.3%. The growth in test [7] was 83.4%; in test [8] it was 123%; in test [9] it was 102%; in test [10] it was 89.4%; in test [11], 88.8%; in test [12] it was 96.3%. The growth in test [13] was 92.6%; in [14] it was 101%; in test [15], 109%; in test [16] it was 110%; in test [19], 118%; in test [17], 136%. In addition, the growth in [18] was 98.4%.

As to `COC(=O)[C@]12CC[C@@H](C)[C@H](C)[C@@H]1C1=CC[C@@H]3[C@@]4(C)C(C=O)=C[C@@](C)(COC(C)=O)[C@@H]4C(=O)C[C@@]3(C)[C@]1(C)CC2`, the growth in [1] is 43%; in test [2], 36.1%; in test [3], 43.6%; in test [4], 34.1%; in test [5] it was 36.8%; in test [6], 23.5%. Further, the growth is 44.6% in test [7]; 60.5% in test [8]; 43.9% in test [9]; 48.3% in [10]; 26% in test [11]; 41.5% in test [12]. For the same compound, the growth in test [13] is 68.8%; in test [14], 38.1%; in test [15], 42.3%; in test [16], 46.3%; in test [19] it was 39.1%; in [17] it was 65.1%. In [18], the growth is 34%.

In the case of `CC(C)(C)n1cc(-c2ccnc(NCCCNS(=O)(=O)c3ccccc3)c2)c(-c2ccccc2)n1`, the growth in [1] was 98.7%; in test [2], 70.7%; in test [3], 78.2%; in test [4], 59%; in [5], 94.1%; in test [6] it was 97.2%. The growth in test [7] is 80.9%; in [8] it was 39.7%; in [9], 42.6%; in [10], 31.7%; in test [11], 65.5%; in test [12], 68.9%. The growth was 94% in test [13]; 70.4% in [14]; 85.1% in test [15]; 78.3% in test [16]; 83.9% in test [19]; 96% in test [17]. For the same compound, in test [18], the growth was 74.6%.

Take `N#Cc1c(N)nc(NCCO)nc1-c1ccc(F)cc1`: the growth was 108% in [1]; 89.9% in test [2]; 103% in test [3]; 92.8% in test [4]; 106% in [5]; 100% in test [6]. The growth in [7] is 95.9%; in test [8] it was 89.1%; in [9] it was 112%; in test [10], 99.3%; in [11] it was 94.1%; in test [12], 99.7%. The growth in test [13] was 105%; in test [14], 95.6%; in test [15], 84.9%; in test [16] it was 102%; in [19], 110%; in test [17], 92.5%. The growth in test [18] was 105%.

For `CCN(CC)CCCCCCNc1cc(OC)c(Cl)c2cccnc12`, the growth in [1] was 92.4%; in [2] it was 85.6%; in test [3] it was 67.7%; in [4], 51.8%; in test [5], 85.3%; in test [6] it was 82.5%. Moreover, the growth in [7] was 84.6%; in test [8], 45.3%; in test [9], 84.7%; in [10] it was 42.2%; in [11], 75.3%; in test [12] it was 84.9%. In addition, the growth in test [13] is 83%; in test [14] it was 73.6%; in [15], 92.5%; in [16], 86.6%; in [19], 66.9%; in test [17], 58.8%. In addition, the growth in test [18] is 79.3%.

For the compound `C[n+]1cc2cc(C(N)=O)[nH]c3c(=N)c(Cl)c(N)c1c23`, the growth was 96.1% in test [1]; 101% in test [2]; 53.6% in [3]; 81.1% in [4]; 73.9% in test [5]; 39% in test [6]. The growth in [7] is 79.9%; in test [8], 71.9%; in [9], 37.6%; in [10], 37.6%; in [11], 73%; in [12], 43.1%. For the same compound, the growth in test [13] is 62%; in [14], 73%; in test [15], 60%; in [16], 65.1%; in [19], 63.1%; in test [17] it was 108%. Further, the growth in test [18] was 60%.
